Data on five compounds can be found in PubChem BioAssay.

The source made the active and inactive calls. Unless noted, how the calls were made is not given here.

Assay [1] in a line: compounds binding Alexa647 anti-His antibody – biochemical, small-molecule microarray, 635 nm fluorescence, artefact control for SMM control protein annotation, primary screen (AID 1128).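 Further: score merges feature fluorescence with signal-to-noise for each printed compound spot.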 The conditions noted are these: higher = more signal.
The test system of assay [2] is Human papillomavirus type 1a E7 protein (residues 1-88). Description: HPV1a E7 small-molecule binders, primary screen, biochemical, small-molecule microarray, residues 1-88, 635 nm (AID 1129). Particulars: small-molecule microarray binding, fluorescence 635 nm; higher = more signal.
The target in assay [3] is Focal adhesion kinase 1 (Homo sapiens) (UniProt Q05397). Description: PTK2 protein binding on printed compound slides – biochemical, small-molecule microarray, 635/667 nm fluorescence, BSA, DTT, primary screen (AID 1130).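 Further: composite of spot emission at 667 nm and signal to noise over triplicate slides.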 Particulars: 635 nm fluorescence, higher = more signal.
The test system of assay [4] is Fibrinogen (Alexa647-labelled). Description: Alexa647-fibrinogen binding to printed small molecules – biochemical, small-molecule microarray, 635/667 nm fluorescence, artefact control for SMM control-protein annotation, profiling panel (AID 1131).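 Further: z-score merges 667 nm fluorescence with per-spot signal-to-noise over triplicate slides.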 Particulars: fibrinogen-A647 binding fluorescence, higher = more signal.
The target of assay [5] is Follistatin (Homo sapiens) (UniProt P19883). Description: FST protein binding to printed compounds – biochemical, small-molecule microarray, 635/667 nm fluorescence, primary screen (AID 1132). Particulars: 635 nm fluorescence, higher = more signal.
Assay [6] concerns the target Fibroblast growth factor 2 (Homo sapiens) (UniProt P09038). The experiment in a line: basic fibroblast growth factor binding to printed compounds – biochemical, small-molecule microarray, 635/667 nm fluorescence, primary screen (AID 1133). Particulars: FGF2, fluorescence 635/667, higher = more signal.
The nature of assay [7]: JC-1 mitochondrial potential readout, lung cancer cells – cell-based, A549, JC-1 fluorescence, basal, 24 h, 100 nL, profiling panel (AID 1138).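 Further: A549 lung adenocarcinoma cells under basal conditions with no added stimulus; test concentration not given here.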 The conditions noted are these: higher = more signal.
In assay [8] the test system is Lefty1. The experiment in a line: Lefty1 protein binding to printed compounds – biochemical, small-molecule microarray, 635/667 nm fluorescence, primary screen (AID 1139). The conditions noted are these: fluorescence 635/667, higher = more signal.
In assay [9] the test system is wheat germ agglutinin (Triticum aestivum), Alexa647-labelled. The experiment in a line: Alexa647-WGA lectin binding to printed small molecules – biochemical, small-molecule microarray, 635/667 nm fluorescence, artefact control for SMM control-protein annotation, profiling panel (AID 1140).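 Further: score merges 667 nm feature emission with signal to noise over triplicate slides.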 Particulars: WGA-A647 binding, 635 nm fluorescence, higher = more signal.
In assay [10] the target is Luciferin 4-monooxygenase (Photinus pyralis) (UniProt P08659). The experiment in a line: inhibition of purified Photinus pyralis luciferase – biochemical, luminescence, purified enzyme, 2006 set, primary screen (AID 1141).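 Further: cell-free assay with purified firefly luciferase at 100 ng per well in PBS; test concentration not given here.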 Particulars: purified firefly luciferase, SteadyGlo luminescence, 30 min; higher = more signal, called active from +8 up or from −8 down.
For assay [11], the system named is Wnt5a (protein binding on small-molecule microarray). Description: small molecules binding Wnt5a protein – biophysical, small-molecule microarray, 635/667 nm fluorescence, primary screen (AID 1142).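 Further: fluorescence read at 667 nm with signal to noise per printed feature.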 Particulars: 635 nm fluorescence, higher = more signal.
Assay [12] in a line: ATP-based viability of Huh7 replicon cells – cell-based, CellTiter-Glo luminescence, basal, 48 h, cytotoxicity control for HCV replication inhibitor project, primary screen (AID 1143).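 Further: Huh7 hepatoma cells carrying a hepatitis C replication reporter with no stimulus; test concentration not given here.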 The conditions noted are these: higher = more signal, called active from +8 up or from −8 down. In general terms: A replicon is a self-replicating genome or part of one, used to study replication in cells.

A short description of assay [13]: Pseudomonas biofilm growth suppression – PAO1 strain, BacTiter-Glo luminescence, LB-PBS, primary screen (AID 1144). Particulars: P. aeruginosa PAO1 biofilm, 12 h, higher = more signal.
Assay [14] is described as follows: basal CRE-LacZ reporter activity in PC12 – cell-based, unstimulated, primary screen (AID 1145). Particulars: no forskolin, luminescence, 4.5 h, higher = more signal, called active from +8 up or from −8 down.
Assay [15] in a line: forskolin-driven CRE-LacZ activity in PC12 – cell-based, CRE-LacZ reporter, forskolin-stimulated, primary screen (AID 1146).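 Further: PC12 cells with 6xCRE LacZ reporter stimulated by forskolin 10 µM; beta-galactosidase reporter signal reflecting CREB driven transcription.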 The conditions noted are these: luminescence, 4.5 h, higher = more signal, called active from +8 up or from −8 down.
Assay [16] deals with Streptavidin (Streptomyces avidinii) (UniProt P22629). Description: compounds binding control protein streptavidin – biophysical, small-molecule microarray, 635/667 nm fluorescence, artefact control for SMM compound annotation, primary screen (AID 1147).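 Further: signal reflects streptavidin binding to arrayed compounds as a control protein.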 Particulars: higher = more signal.
Assay [17] can be described thus: probe aInhba binding on compound microarray – biochemical, small-molecule microarray, 635/667 nm fluorescence, primary screen (AID 1148).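 Further: score merges 667nm spot fluorescence with signal-to-noise for antibody binding to printed compounds.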 Particulars: higher = more signal.
Assay [18] has as its target Torsin-1A (Homo sapiens) (UniProt O14656). Description: TOR1A wild-type binding on microarray – cell lysate, small-molecule microarray, lysate, 635/667 nm, primary screen (AID 1149). Particulars: COS7 hTOR1A-WT lysate, 635 nm fluorescence, higher = more signal.
Assay [19] has the same target. Description: torsin A mutant lysate binding on microarrays – cell lysate, small-molecule microarray, COS7 lysate, 635/667 nm fluorescence, primary screen (AID 1150).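 Further: score pools 667 nm emission and signal to noise measuring lysate protein binding.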 The conditions noted are these: COS7 hTOR1A mutant lysate, 635 nm fluorescence, higher = more signal.
Assay [20] relates to Sonic hedgehog protein (Shh). The experiment in a line: Sonic hedgehog microarray binding compounds – biochemical, small-molecule microarray, 635/667 nm fluorescence, primary screen (AID 1151).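 Further: Shh protein binding to compounds spotted on small-molecule microarray slides; score combines spot fluorescence intensity with signal-to-noise across triplicate slides.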 The conditions noted are these: 635 nm fluorescence, higher = more signal.

Chain of Focal adhesion kinase 1 (Homo sapiens) (Q05397 whole entry, looked up): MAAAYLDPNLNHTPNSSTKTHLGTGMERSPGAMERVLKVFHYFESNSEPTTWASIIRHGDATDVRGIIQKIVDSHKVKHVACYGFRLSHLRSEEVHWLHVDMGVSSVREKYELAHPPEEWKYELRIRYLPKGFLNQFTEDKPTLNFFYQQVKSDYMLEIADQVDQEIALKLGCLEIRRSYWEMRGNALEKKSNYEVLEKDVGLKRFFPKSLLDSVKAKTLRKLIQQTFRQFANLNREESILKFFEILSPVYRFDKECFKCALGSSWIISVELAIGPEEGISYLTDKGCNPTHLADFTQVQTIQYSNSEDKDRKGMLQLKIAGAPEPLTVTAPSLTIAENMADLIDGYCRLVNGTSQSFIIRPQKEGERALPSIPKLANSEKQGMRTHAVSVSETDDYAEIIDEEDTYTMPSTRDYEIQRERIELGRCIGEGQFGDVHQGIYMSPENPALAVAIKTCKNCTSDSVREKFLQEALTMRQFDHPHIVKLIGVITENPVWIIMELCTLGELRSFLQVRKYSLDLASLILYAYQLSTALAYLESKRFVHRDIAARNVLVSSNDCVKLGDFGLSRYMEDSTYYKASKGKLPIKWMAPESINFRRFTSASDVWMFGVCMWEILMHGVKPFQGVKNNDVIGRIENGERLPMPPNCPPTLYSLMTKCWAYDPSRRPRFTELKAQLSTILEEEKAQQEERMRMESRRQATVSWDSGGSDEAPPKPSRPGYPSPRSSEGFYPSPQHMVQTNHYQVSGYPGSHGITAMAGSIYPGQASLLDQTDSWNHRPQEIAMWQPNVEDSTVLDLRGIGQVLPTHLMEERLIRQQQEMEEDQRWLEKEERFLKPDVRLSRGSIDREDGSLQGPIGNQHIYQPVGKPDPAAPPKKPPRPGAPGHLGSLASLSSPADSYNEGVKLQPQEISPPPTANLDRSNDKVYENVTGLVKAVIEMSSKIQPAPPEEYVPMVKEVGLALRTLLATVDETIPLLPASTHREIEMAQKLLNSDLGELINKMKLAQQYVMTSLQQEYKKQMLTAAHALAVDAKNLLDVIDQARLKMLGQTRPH
Chain of Fibroblast growth factor 2 (Homo sapiens) (P09038 whole entry, looked up): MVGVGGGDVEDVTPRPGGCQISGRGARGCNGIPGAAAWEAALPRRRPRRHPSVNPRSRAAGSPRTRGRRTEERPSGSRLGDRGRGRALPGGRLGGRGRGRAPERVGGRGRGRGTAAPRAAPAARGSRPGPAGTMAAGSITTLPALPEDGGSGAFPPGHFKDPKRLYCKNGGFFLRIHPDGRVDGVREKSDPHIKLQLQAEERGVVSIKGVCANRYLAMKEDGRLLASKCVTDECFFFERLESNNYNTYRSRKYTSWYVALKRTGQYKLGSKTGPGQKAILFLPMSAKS
Chain of Follistatin (Homo sapiens) (P19883 whole entry, looked up): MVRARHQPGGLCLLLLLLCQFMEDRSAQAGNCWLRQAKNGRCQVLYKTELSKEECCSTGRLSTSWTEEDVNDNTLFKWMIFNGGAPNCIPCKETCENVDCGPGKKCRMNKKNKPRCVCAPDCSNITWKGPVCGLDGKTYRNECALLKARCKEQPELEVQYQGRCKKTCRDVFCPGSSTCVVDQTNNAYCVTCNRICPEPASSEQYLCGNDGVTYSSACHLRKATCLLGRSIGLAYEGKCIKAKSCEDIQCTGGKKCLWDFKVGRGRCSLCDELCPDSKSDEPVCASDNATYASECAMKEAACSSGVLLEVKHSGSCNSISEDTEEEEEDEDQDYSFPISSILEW
Chain of Torsin-1A (Homo sapiens) (O14656 whole entry, looked up): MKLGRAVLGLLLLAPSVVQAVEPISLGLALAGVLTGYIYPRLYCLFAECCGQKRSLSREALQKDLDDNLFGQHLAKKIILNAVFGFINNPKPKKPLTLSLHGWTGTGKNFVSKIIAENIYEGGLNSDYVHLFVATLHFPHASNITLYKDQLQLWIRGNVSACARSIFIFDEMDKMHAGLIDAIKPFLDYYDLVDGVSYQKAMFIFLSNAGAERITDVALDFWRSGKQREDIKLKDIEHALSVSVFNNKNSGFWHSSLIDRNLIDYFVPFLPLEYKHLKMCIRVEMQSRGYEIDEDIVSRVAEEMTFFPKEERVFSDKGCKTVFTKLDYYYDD
Chain of Luciferin 4-monooxygenase (Photinus pyralis) (P08659 whole entry, looked up): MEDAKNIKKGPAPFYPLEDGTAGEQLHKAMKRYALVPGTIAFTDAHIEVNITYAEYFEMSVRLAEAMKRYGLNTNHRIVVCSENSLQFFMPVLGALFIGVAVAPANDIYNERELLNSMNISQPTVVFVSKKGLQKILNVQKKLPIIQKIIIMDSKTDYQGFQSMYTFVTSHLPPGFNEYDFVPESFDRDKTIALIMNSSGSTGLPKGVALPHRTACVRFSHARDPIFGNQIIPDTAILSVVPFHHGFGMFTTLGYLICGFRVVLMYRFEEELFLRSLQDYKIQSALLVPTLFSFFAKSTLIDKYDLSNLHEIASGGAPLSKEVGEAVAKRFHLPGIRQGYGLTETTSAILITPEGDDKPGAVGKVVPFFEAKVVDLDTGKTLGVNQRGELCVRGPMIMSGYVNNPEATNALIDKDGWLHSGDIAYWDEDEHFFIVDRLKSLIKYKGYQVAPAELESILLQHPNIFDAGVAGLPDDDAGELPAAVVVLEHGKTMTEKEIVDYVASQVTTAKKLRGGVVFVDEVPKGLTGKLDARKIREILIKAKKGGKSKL
Chain of Streptavidin (Streptomyces avidinii) (P22629 whole entry, looked up): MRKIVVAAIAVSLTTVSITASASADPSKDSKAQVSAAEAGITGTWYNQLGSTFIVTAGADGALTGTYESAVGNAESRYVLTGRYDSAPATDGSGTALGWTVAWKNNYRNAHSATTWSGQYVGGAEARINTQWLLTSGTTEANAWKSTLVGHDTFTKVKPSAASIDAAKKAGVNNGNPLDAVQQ

Turning to `CC(C)C[C@@H]1NC(=O)[C@@H]2C[C@H](C(=O)NCCCCCC[N+](C)(C)C)[C@H](c3cccc(OCCO)c3)N2C1=O`, the composite z-score in assay [1] is -0.759; in assay [2], -0.0265; in assay [3], -0.219; in assay [4] it was 0.0163; in [5], 0.349; in assay [6] it was 1.17. The composite z-score in assay [8] is 0.34; in [9] it was -0.285; in assay [11], -0.391; in [16], -0.665; in [17], -0.128; in assay [18], -0.153. Moreover, the composite z-score in assay [19] amounted to 0.393; in assay [20], 1.46. In addition, the z-score was -0.547 in assay [7]; 0.184 (inactive) in [10]; -0.351 (inactive) in [12]; -0.226 (inactive) in assay [13]; -0.943 (inactive) in assay [14]; -0.153 (inactive) in [15].
On to `COc1cc(NN2C(C(O)c3ccc(I)cc3)C=CC3C(=O)N(c4ccccc4)C(=O)C32)cc(OC)c1OC` (stereo not given), for which the composite z-score amounted to 2.4 in assay [1]; 1.24 in [2]; 0.522 in assay [3]; 0.993 in [4]; 1.2 in assay [5]; 0.562 in assay [6]. Further, the composite z-score in assay [8] is 0.52; in assay [9] it was 1.39; in assay [11], 0.378; in [16] it was 0.901; in assay [17], 0.233; in assay [18], 0.544. In addition, the values for the composite z-score in assay [19] and in assay [20] were 0.743 and 0.325, respectively. Moreover, the z-score in assay [7] was 0.235; in [10] it was -0.285 (inactive); in assay [12], -3.44 (inactive); in assay [13] it was -1.28 (inactive); in assay [14] it was -0.136 (inactive); in assay [15] it was 0.0938 (inactive).
As to `CC(C)CNC(=O)[C@@]1(C)c2ccccc2C(=O)N(Cc2cc(C(F)(F)F)cc(C(F)(F)F)c2)[C@H]1c1ccc(CO)cc1`, the composite z-score in [1] was -0.738; in [2] it was -0.391; in assay [3] it was -0.342; in assay [4], -1.03; in assay [5], -0.117; in assay [6], 0.0193. Further, the composite z-score in [8] was 0.0325; in assay [9], -0.356; in assay [11], -0.445; in [16], -0.366; in assay [17] it was -0.0987; in [18], -0.918. In addition, the results for the composite z-score in assay [19] and in assay [20] were -0.267 and -0.117, respectively. For the same compound, the z-score was 0.843 in [7]; -0.0582 (inactive) in assay [10]; -3.12 (inactive) in [12]; 0.92 (inactive) in assay [13]; 0.414 (inactive) in [14]; -0.578 (inactive) in [15].
As for `CCCNC(=O)[C@@]1(Sc2ccc(C)cc2)CC(=O)N(C2CCCCC2)[C@@H]1c1ccc(CO)cc1I`, the composite z-score was 1.53 in assay [1]; 1.2 in assay [2]; 0.996 in [3]; 0.146 in assay [4]; -0.182 in [5]; 0.128 in assay [6]. Moreover, the composite z-score in [8] was -0.351; in assay [9], 0.73; in assay [11], 0.108; in assay [16], 0.133; in assay [17], -0.198; in assay [18], 0.0272. Further, the composite z-score in [19] was 0.197; in [20] it was -0.158. In addition, the z-score in assay [7] was 1.04; in [10], -0.0779 (inactive); in [12] it was -2.76 (inactive); in assay [13] it was 0.687 (inactive); in assay [14], 0.272 (inactive); in assay [15], 1.38 (inactive).
Turning to `[N-]=[N+]=Nc1ccccc1[C@@H]1OC(c2ccc(OCCCO)cc2)=N[C@]1(Cc1ccccc1)C(=O)NCc1ccccc1`, the composite z-score in assay [1] amounted to 1.27; in [2] it was 1.17; in [3] it was 0.763; in assay [4] it was 0.798; in assay [5], 0.852; in assay [6], 0.409. Further, the composite z-score in [8] worked out at 0.491; in assay [9], 1.36; in assay [11] it was 0.792; in assay [16], 1.45; in assay [17], 0.38; in assay [18], 0.662. Moreover, the composite z-score was 1.09 in [19] and 0.263 in assay [20]. The z-score is -1.63 in assay [7]; -5.74 (inactive) in assay [10]; -3.97 (inactive) in [12]; -0.065 (inactive) in assay [13]; 0.143 (inactive) in [14]; -0.757 (inactive) in assay [15].
